# LDHA inh: qHTS assay for inhibitors of human lactate dehydrogenase. AID 1347041, 2019. L-lactate dehydrogenase A chain (Homo sapiens), P00338. purified LDHA, NADH/diaphorase-resazurin fluorescence; active compounds read low. activity change, % (values are at about 110 or 230 µM). 480,000 tested, 0.15% active; in the data active means activity change below about -30%; inconclusive means mostly about -25% to -30%;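 further: plate controls were DMSO wells for no effect and wells without enzyme for full effect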
#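 LDH5 2 nM; NADH 0.06 mM, pyruvate 0.2 mM; 200 mM Tris pH 7.4, EDTA, Tween-20; 5 min RT. Detection: diaphorase 0.133 mg/mL + resazurin 37 µM, fluorescence ex540/em590 at 0 and 20 min; normalized to enzyme-free and DMSO wells.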
# TRPV1 agonist: HTS Assay for Compounds that Act as Agonists of the Vanilloid Receptor 1 | Transient receptor potential cation channel subfamily V member 1 (Homo sapiens), Q8NER1 | TRPV1-expressing cells, Fluo-8 calcium influx, agonist mode | activation, % at 8.33 µM | 320,000 tested, 0.19% active; in the data active means activation above about 80%; inconclusive means between about 30% and that limit; further: 0% is about no effect
# Target sequence (Q8NER1 whole entry, looked up): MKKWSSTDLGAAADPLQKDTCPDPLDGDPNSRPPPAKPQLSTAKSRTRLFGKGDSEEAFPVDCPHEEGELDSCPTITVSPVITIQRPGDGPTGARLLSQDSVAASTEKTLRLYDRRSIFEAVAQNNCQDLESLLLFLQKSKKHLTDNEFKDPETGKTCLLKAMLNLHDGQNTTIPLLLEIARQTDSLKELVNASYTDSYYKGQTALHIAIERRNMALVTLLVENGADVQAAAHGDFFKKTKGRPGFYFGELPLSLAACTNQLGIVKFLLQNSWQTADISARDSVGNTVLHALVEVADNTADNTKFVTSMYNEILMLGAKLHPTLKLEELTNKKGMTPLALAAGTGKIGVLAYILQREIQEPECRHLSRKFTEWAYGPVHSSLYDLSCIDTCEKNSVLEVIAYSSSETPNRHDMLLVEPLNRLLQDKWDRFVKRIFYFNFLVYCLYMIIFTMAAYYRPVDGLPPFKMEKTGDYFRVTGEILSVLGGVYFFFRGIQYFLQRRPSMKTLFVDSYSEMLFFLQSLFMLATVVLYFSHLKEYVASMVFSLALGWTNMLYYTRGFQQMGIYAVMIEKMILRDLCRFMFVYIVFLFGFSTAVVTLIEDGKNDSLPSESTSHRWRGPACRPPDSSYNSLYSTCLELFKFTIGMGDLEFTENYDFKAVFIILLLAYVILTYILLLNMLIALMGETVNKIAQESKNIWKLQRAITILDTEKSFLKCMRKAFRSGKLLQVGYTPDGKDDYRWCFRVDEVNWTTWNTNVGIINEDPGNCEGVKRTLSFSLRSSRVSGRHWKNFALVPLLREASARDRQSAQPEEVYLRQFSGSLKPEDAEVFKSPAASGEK
#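 Cells expressing TRPV1 were dye-loaded with Fluo-8 and read kinetically: 10 s baseline, 3 min after compound (agonist portion), then 2 min after EC20 capsaicin (allosteric enhancer portion). Calcium-bound dye fluorescence at 480/520 nm.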
# TRPML1 agonist: qHTS for Agonists of the Human Mucolipin Transient Receptor Potential 1 (TRPML1); activation, % (concentration not given with the values); 410,000 tested, 0.12% active; TRPML1-expressing cells, Ca2+ dye fluorescence, FDSS; in the data active means activation above about 50%; inconclusive means mostly about 30% to 49%; further: 0% is about no effect
#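 TRPML1-DL cells, Tet-induced overnight (~16 h, 37 degrees C), loaded 45-90 min at room temperature with Ca8 no-wash calcium dye plus quencher. FDSS fluorescence: 10 s baseline, compound pin-transfer, 110 s agonist read, then EC80 54-4 (4uM final) and 110 s antagonist read.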
# TRPML1 inh: qHTS for Inhibitors of the Human Mucolipin Transient Receptor Potential 1 (TRPML1); Mucolipin-1 (Homo sapiens), Q9GZU1; activity change, negative = inhibition, % (test concentration not listed); 390,000 tested, 0.02% active; TRPML1-inducible cells, Ca2+ dye fluorescence, FDSS; active compounds read low; inhibition of EC80 agonist-evoked calcium signal; in the data active means activity change below about -50%; inconclusive means between about -30% and that limit;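 further: stimulus is agonist 54-4 at its EC80 concentration; on the % scale 0 is the no-effect control and ±100 the full control effect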
#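 Calcium fluorescence in TRPML1-DL cells induced overnight with Tet: a 110 s read after compound pin addition, then a 110 s antagonist read after challenge with 54-4 at 4 uM final (EC80).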
# TRPV1 potentiator: HTS Assay for Compounds that Act as Potentiators of the Vanilloid Receptor 1; Transient receptor potential cation channel subfamily V member 1 (Homo sapiens), Q8NER1; TRPV1-expressing cells, Fluo-8 calcium influx, capsaicin EC20 potentiation; potentiation, % at 8.33 µM; 320,000 tested, 0.02% active; in the data active means potentiation above about 80%; inconclusive means between about 30% and that limit; further: 0% is about no effect
#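 Cells expressing TRPV1 were dye-loaded with Fluo-8 and read kinetically: 10 s baseline, 3 min after compound (agonist portion), then 2 min after EC20 capsaicin (allosteric enhancer portion). Calcium-bound dye fluorescence at 480/520 nm.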
# Numbers without * were called inactive; ? = inconclusive; . = no result given. In the library only some 0.41% were active in any assay of this set; here they are far more common.
SMILES,LDHA inh,TRPV1 agonist,TRPML1 agonist,TRPML1 inh,TRPV1 potentiator
COCCCNCCOCCOc1ccccc1-c1ccccc1,-11,13,-1,-5,1
O=c1cc(N2CCCCC2)c(-c2ccccc2)nn1Cc1ccccc1,0,81*,3,-8,2
Cc1cc(C)c(C(=O)N2CCCC(Nc3ccc(F)cc3)C2)o1 (stereo not drawn),-9,83*,1,10,-6
CCS(=O)(=O)N1CCN(C2CCC(C)CC2)CC1 (stereo not drawn),-22,5,0,-5,-6
CCOC(=O)c1cc(-c2cccs2)nc2c1c(C)nn2-c1ccccn1,-5,?,1,12,-4
CC(C(=O)N1CCc2ccccc21)N1CCN(c2ccccn2)CC1 (stereo not drawn),-3,5,0,4,-2
CNCCCOc1ccc(Cl)cc1C(C)(C)C,-7,1,0,0,6
CSCc1ccc(C(=O)N2CCCC(Nc3ccc4c(c3)OCCO4)C2)o1 (stereo not drawn),4,91*,-1,-29,-6
COc1ccc(/C=C2\C(=O)ON=C2c2ccccc2)cc1OC,-50*,0,0,-9,5
O=C1c2cccc3c(N4CCCCC4)ccc(c23)C(=O)N1c1ccc(O)cc1,0,?,?,15,-3
CCOC(=O)c1ccc(NC(=O)CC2SC(c3cc4ccccc4oc3=O)=NC2=O)cc1 (stereo not drawn),-31*,.,.,.,.
CCN(CC)c1ccc2cc(C(N)=O)c(=O)oc2c1,4,-5,0,0,-8
CCC1CCCCN1C(=O)Cn1c(-c2ccccc2)nc(C)cc1=O (stereo not drawn),-33*,.,.,.,.
CCN1C(=O)c2cccc3c(Cl)ccc(c23)C1=O,-9,2,-1,-7,-3
O=C1c2ccccc2CN1CCSC(=S)N1CCSCC1,.,90*,.,.,9
O=C(/C=C/c1ccccc1Cl)N1CCOCC1,-4,?,0,1,-4
CCN(CC)c1ccc2cc(C(N)=O)c(=N)oc2c1,-3,?,56*,-7,-11
Cc1n[nH]c(C)c1NC(=O)CN1CCN(S(=O)(=O)c2ccc(C(F)(F)F)cc2)CC1,-37*,.,1,26,.
CCCc1nnc(NC(=O)c2cc(=O)c3cc(C)ccc3o2)s1,0,.,.,.,.
CCCCOc1ccc(NC(=O)CC)c2cccnc12,35,.,.,.,.
CC(C)(C)c1ccc(C(=O)NC(=S)NNC(=O)c2cccs2)cc1,-3,?,74*,-16,-20
COc1ccc(CN(C(=O)c2cc(Cl)cc(Cl)c2)C2CC2)c(OC)c1,2,.,.,.,.
O=C(Nc1ccc2ncccc2c1)c1ccccc1,-5,-5,0,0,1
Clc1cc(Cl)c(N/N=C/C(Br)=C/c2ccccc2)c(Cl)c1,10,.,.,.,.
CCC(CO)Nc1nc(-c2ccco2)c2c(c1C#N)CCCC2 (stereo not drawn),14,.,.,.,.
SMILES,LDHA inh,TRPV1 agonist,TRPML1 agonist,TRPML1 inh,TRPV1 potentiator
CCOC(=O)/C(C)=C1\NC(C)(C)Cc2ccccc21,-105*,2,0,-1,-1
N#CCc1c(C#N)c(N)nc(NCc2ccccc2)c1C#N,5,.,.,.,.
Cc1ccc(S(=O)Cc2nc(-c3ccc(C(=O)NCCCN4CCOCC4)cc3)oc2C)cc1 (stereo not drawn),1,.,.,.,.
Cc1ccc(CNC(=O)Cc2ccc(-n3cccc3)cc2)cc1,-3,4,1,23,-3
O=C(NC1C2CC3CC(C2)CC1C3)c1cccc(F)c1 (stereo not drawn),-9,.,.,.,.
COCCCNC(=O)CCc1c(C)nc2c(c(C)nn2-c2ccc(C)cc2)c1C,-3,?,.,.,-25
CCCCn1nnnc1CSc1nnc(-c2ccccc2)n1-c1ccccc1,-31*,.,.,.,.
Cc1oc(-c2nc(C#N)c(NCc3ccccc3)o2)cc1S(=O)(=O)N1CCOCC1,-5,.,.,.,.
Nc1ccc2nc3c(=O)n(C4CCCCC4)c(=O)[nH]c3nc2c1,8,?,80*,-10,-10
Cc1cc(N2CCCC2)c(F)cc1/C=C\[N+](=O)[O-],-2,-6,52*,-3,28
CCCCC(=O)NCc1ccc(-c2nc3ccccc3s2)cc1,-30*,.,.,.,.
CCCCCC1CCC(C(=O)N2CCOCC2)CC1 (stereo not drawn),-2,94*,0,-8,0
CC(=O)Nc1ccc(Nc2c3c4c(cccc4n(C)c2=O)C(=O)c2ccccc2-3)cc1,2,6,2,1,-18
COc1ccccc1N1N=C(c2ccc([N+](=O)[O-])cc2)CC1c1ccccc1 (stereo not drawn),0,6,69*,-16,9
O=C(c1ccc(C(F)(F)F)cc1)C1CCCN(C(=O)CCc2ccncc2)C1 (stereo not drawn),-4,87*,0,1,-14
O=C(CN1CCCC1)Nc1ccccc1C(=O)c1ccccc1,-8,6,0,34,-2
COC(=O)c1cc(NC(=O)Nc2ccccc2)ccc1Cl,-3,83*,1,14,-21
O=C(Nc1ccc(F)cc1)/C(Cl)=C/c1ccccc1,-3,83*,2,27,-1
Cc1ccc(NC(=O)C2CCN(S(=O)(=O)c3ccc(Cl)c(C(F)(F)F)c3)CC2)nc1,-7,24,69*,-8,-21
CCc1ccc(NC(=O)c2onc(C)c2Cl)cc1,4,89*,2,-4,-6
O=C(O)c1cc(Br)ccc1NS(=O)(=O)c1cccc2nsnc12,-47*,3,0,8,9
O=C(N/N=C/c1ccc([N+](=O)[O-])s1)c1ccncc1,7,15,0,-3,-4
Cc1ccc(C(=O)N2CCn3c4c(c5cc(C)ccc53)CCCC42)cc1 (stereo not drawn),-8,.,2,3,.
CCN(C)c1ccc(/C=C/c2ccnc3ccccc23)cc1,6,.,?,.,.
CCc1ccc(/C=N/NC(=O)c2c[nH]c3ccccc23)s1,-4,85*,3,-1,-14
SMILES,LDHA inh,TRPV1 agonist,TRPML1 agonist,TRPML1 inh,TRPV1 potentiator
Cc1ccc(S(=O)(=O)Nc2cc(C(F)(F)F)ccc2N2CCOCC2)cc1C,3,28,85*,-11,-16
CCN(CC)c1ccc2cc(C(=O)Nc3ccccn3)c(=O)oc2c1,-6,29,10,-15,-9
C=CCOc1c(Br)cc(CNc2ccc(NC(=O)CCC)cc2)cc1OCC,5,-3,2,6,4
COc1cc(CNc2ccc3[nH]c(=O)[nH]c3c2)ccc1OCc1ccccc1F,1,?,1,-4,-10
O=C1CC(c2ccccc2)CC(O)=C1C=NCCc1ccccc1 (stereo not drawn),-1,9,-1,7,84*
COc1cc(Cl)c(C)cc1NC(=O)Cc1ccc(OC)c(OC)c1,-3,89*,2,5,-24

# Compound activity deposited in PubChem BioAssay by National Center for Advancing Translational Sciences (NCATS).
